The target in test [1] is Cytochrome P450 2C9 (Homo sapiens) (UniProt P11712). Description: Cytochrome P450 Family 2 Subfamily C Member 9 (CYP2C9) small molecule antagonists: luciferase reporter qHTS assay (AID 1671198). As to activity change, negative = inhibition: series mostly up to about 120 µM. In a few lines: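 P450-Glo proluciferin substrate with CYP2C9 enzyme; 10 min RT preincubation, then NADPH regeneration 1 h at 37C; luciferin detection reagent 20 min RT, luminescence in relative luminescence units.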
On the technique in general: A reporter such as luciferase makes a cellular process visible.

Test [2] has as its target Cytochrome P450 1A2 (Homo sapiens) (UniProt P05177). In words: Cytochrome P450 Family 1 Subfamily A Member 2 (CYP1A2) small molecule antagonists: luciferase reporter qHTS assay (AID 1671199). As to activity change, negative = inhibition: series mostly up to about 120 µM. In a few lines: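 CYP1A2 turnover of a luminogenic substrate was quantified after 1 h with NADPH regeneration at room temperature. Furafylline served as positive control.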
Test [3] addresses Voltage-gated inwardly rectifying potassium channel KCNH2 (Homo sapiens) (UniProt Q12809). In words: Human Ether-a-go-go-Related Gene (hERG) channel small molecule antagonists: fluorescence cell-based qHTS assay (AID 1671200).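 As to activity change, negative = inhibition: hERG-expressing U2OS cells given a thallium stimulus after FluxOR II dye loading; series mostly up to about 77 µM.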 Summed up:
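Channel function was assessed by thallium flux. Cells seeded the previous day and kept at 37 C took up FluxOR II dye over 1 h in the dark at room temperature, then sat another 10 min before stimulation.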

The target of test [4] is Cytochrome P450 3A4 (Homo sapiens) (UniProt P08684). In words: Cytochrome P450 Family 3 Subfamily A Member 4 (CYP3A4) small molecule antagonists: luciferase reporter qHTS assay (AID 1671201). As to activity change, negative = inhibition: series mostly up to about 120 µM. In a few lines: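 Compounds in DMSO were pin-transferred onto CYP3A4 enzyme-substrate mix and held 10 min at room temperature. NADPH regenerating solution started the reaction for 1 h; luciferin detection reagent stopped it, and luminescence was read after 20 min.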

SMILES strings stand for the structures. “And” between values parts separate entries of the source, which are not always exact repeats. Equal values may be shown once. Records with an inconclusive call do not appear. Where a structure was tested more than once in an assay, its records may differ in their call. The source made the active and inactive calls. Calls follow the shape of the dose curve; as a rule, active = well fitted curve in the direction sought with a large enough effect in the repeat runs; inconclusive = weak or mixed curves; inactive = no such curve, though single readings can be large; an effect the other way counts as inactive or inconclusive.
% is scaled to controls: 0 for no effect and ±100 for the full control effect; potency is read from the fitted curve at half-maximal effect.
Also: nearly all actives have a fitted effect of over 50% in size.

Sequence of Cytochrome P450 2C9 (Homo sapiens) (P11712 whole entry, looked up): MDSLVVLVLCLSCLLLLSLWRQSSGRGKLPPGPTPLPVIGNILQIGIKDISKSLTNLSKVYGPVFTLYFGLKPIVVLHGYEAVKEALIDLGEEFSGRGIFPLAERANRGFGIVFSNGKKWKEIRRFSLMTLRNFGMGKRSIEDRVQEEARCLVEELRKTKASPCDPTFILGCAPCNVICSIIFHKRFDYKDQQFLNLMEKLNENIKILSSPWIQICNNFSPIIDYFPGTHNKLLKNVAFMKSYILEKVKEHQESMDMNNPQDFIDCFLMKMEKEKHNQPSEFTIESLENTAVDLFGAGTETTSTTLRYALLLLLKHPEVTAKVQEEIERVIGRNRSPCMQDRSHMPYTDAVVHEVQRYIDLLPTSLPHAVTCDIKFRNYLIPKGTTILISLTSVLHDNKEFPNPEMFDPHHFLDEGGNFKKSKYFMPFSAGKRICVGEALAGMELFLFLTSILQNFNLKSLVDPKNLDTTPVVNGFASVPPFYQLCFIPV
Sequence of Cytochrome P450 1A2 (Homo sapiens) (P05177 whole entry, looked up): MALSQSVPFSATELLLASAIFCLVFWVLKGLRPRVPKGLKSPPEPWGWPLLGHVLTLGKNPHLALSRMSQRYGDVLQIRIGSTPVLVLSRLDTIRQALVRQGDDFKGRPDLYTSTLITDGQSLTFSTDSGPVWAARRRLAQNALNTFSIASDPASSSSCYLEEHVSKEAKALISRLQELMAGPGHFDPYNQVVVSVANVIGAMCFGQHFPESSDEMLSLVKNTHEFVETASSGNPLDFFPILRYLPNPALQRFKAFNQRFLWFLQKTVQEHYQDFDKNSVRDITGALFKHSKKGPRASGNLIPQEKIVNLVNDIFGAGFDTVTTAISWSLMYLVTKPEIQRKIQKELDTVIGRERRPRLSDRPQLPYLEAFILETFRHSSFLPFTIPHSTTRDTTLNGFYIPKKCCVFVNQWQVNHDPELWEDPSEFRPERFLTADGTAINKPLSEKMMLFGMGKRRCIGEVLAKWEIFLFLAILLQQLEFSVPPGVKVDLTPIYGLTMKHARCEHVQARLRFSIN
Sequence of Voltage-gated inwardly rectifying potassium channel KCNH2 (Homo sapiens) (Q12809 whole entry, looked up): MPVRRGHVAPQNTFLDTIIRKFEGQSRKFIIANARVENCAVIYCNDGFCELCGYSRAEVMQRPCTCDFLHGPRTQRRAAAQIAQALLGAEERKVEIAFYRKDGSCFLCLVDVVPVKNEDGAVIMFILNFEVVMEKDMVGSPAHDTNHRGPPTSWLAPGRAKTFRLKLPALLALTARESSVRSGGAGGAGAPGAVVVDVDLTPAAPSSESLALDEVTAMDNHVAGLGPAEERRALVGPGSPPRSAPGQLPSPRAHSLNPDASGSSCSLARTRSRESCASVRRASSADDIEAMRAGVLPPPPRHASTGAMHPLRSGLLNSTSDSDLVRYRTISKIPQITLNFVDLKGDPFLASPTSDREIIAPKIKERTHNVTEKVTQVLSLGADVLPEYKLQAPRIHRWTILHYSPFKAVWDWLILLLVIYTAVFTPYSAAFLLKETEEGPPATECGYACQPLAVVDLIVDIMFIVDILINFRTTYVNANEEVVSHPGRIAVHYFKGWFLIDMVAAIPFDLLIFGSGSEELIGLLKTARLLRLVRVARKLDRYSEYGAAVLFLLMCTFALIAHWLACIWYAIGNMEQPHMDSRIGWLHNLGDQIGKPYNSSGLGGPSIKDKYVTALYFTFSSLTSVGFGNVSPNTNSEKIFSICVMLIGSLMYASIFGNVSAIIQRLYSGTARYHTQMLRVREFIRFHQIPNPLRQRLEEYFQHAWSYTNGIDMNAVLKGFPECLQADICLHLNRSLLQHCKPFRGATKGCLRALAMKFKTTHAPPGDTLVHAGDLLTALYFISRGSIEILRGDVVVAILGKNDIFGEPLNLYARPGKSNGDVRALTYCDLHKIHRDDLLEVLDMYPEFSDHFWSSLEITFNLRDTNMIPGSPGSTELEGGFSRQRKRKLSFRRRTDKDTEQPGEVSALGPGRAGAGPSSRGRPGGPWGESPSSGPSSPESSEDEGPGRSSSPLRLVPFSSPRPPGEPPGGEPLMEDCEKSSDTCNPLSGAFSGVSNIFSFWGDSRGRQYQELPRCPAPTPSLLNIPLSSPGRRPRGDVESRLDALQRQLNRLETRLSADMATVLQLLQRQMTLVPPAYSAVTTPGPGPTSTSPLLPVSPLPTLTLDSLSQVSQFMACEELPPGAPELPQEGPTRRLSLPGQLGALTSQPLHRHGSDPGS
Sequence of Cytochrome P450 3A4 (Homo sapiens) (P08684 whole entry, looked up): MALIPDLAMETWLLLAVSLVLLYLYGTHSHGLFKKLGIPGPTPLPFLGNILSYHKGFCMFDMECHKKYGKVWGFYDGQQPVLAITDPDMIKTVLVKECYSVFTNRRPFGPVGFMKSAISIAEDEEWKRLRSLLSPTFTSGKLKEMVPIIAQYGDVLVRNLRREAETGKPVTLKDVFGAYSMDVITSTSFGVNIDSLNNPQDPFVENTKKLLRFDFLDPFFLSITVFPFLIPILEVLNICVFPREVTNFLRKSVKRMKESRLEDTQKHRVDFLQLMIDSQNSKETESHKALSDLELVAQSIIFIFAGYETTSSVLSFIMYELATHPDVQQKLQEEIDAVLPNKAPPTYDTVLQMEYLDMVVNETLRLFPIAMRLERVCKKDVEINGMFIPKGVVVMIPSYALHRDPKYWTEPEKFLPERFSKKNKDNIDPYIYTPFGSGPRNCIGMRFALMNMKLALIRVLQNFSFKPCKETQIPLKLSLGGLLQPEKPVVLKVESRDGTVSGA

In the case of `CCc1nc(N)nc(N)c1-c1ccc(Cl)cc1`, the Potency result in test [1], in test [2] and in test [3] was “inactive” throughout.

For `CC(=O)CCC(=O)O`, the Potency entry in test [1], in test [2] and in test [3] was “inactive” each time.

For the compound `Cc1ncc([N+](=O)[O-])n1C`, the Potency entry in test [1], in test [2], in test [3] and in test [4] was “inactive” each time.

For the compound `CCCCOC(=O)c1ccc(O)cc1`, the Potency is 32.1 µM (active) and 28.3 µM (active) and 17.4 µM (active) in test [1]; 4.54 µM (active) and 6.33 µM (active) and 4.36 µM (active) in test [2]. The Potency entry in test [3] and in test [4] was “inactive” each time.

With `O=C1c2c(O)cccc2Cc2cccc(O)c21`, the Potency result in test [1], in test [2], in test [3] and in test [4] was “inactive” each time.

Turning to `CCCCCCCCCCCCCCCC[N+](C)(C)Cc1ccccc1`, the Potency is 82.2 µM (active) and 36.2 µM (active) and 30.9 µM (active) in test [1]; 36.7 µM (active) and 72.3 µM (active) and inactive in test [2]; 1.79 µM (active) and 4.98 µM (active) and 6.74 µM (active) in test [3]. Besides, in test [4], the Potency entry is “inactive”.

In the case of `CC(=O)Nc1c(I)c(NC(C)=O)c(I)c(C(=O)O)c1I`, the Potency entry in test [1], in test [2], in test [3] and in test [4] was “inactive” throughout.

Consider `C=C(C)C(=O)OCC(C)O` (stereo not drawn), for which the Potency entry in test [1], in test [2], in test [3] and in test [4] was “inactive” each time.

With `Nc1c2c(nc3ccccc13)CCCC2`, the Potency result in test [1], in test [3] and in test [4] was “inactive” throughout. Besides, in test [2], the Potency is 5.03 µM (active) and 7.1 µM (active) and 7.23 µM (active).

With `Cc1cc(C)nc(NS(=O)(=O)c2ccc(N)cc2)n1`, the Potency result in test [1], in test [2], in test [3] and in test [4] was “inactive” each time.

In the case of `CN(N=O)C(=O)N[C@@H]1[C@@H](O)[C@H](O)[C@@H](CO)O[C@@H]1O`, the Potency entry in test [1], in test [2], in test [3] and in test [4] was “inactive” throughout.

Take `C1CCC(C(CC2CCCCN2)C2CCCCC2)CC1` (stereo not drawn): the Potency result in test [1] and in test [2] was “inactive” each time.

With `C[C@](N)(Cc1ccc(O)c(O)c1)C(=O)O`, the Potency result in test [1], in test [2], in test [3] and in test [4] was “inactive” in each case.

Turning to `Cc1ncc([N+](=O)[O-])n1CCO`, the Potency result in test [1], in test [2], in test [3] and in test [4] was “inactive” each time.

As to `Nc1ccc2c(c1)CN1C(=O)c3ccccc3C1=N2`, the Potency in test [1] is 3.79 µM (active); in test [2], 0.499 µM (active). Further, the activity change, negative = inhibition in test [3] is 0.308% [at 15.8 µM] (inactive).

On to `O=c1[nH]cnc2c1ncn2[C@H]1CC[C@@H](CO)O1`, for which the Potency result in test [1], in test [2], in test [3] and in test [4] was “inactive” each time.

Regarding `Nc1c(N=Nc2ccc(-c3ccc(N=Nc4cc(S(=O)(=O)O)c5ccccc5c4N)cc3)cc2)cc(S(=O)(=O)O)c2ccccc12`, the Potency in test [1] is 31.7 µM (active); in test [2] it was 63.3 µM (active).

`CCCCCCc1ccc(O)cc1O`: the Potency was 7.12 µM (active) and 6.33 µM (active) and 5.49 µM (active) in test [1]; 71.2 µM (active) and 71 µM (active) and inactive in test [2]. Further, in test [3], the Potency entry was “inactive”.

On to `Nc1ccc([N+](=O)[O-])cc1O`, for which the Potency in test [1] is 43.5 µM (active); in test [2], 42.3 µM (active). In addition, the Potency entry in test [3] is “inactive”.

On to `CN(C)C(=S)SC(=S)N(C)C`, for which the Potency in test [1] was 36.5 µM (active) and 25.2 µM (active) and 34.7 µM (active); in test [2] it was 32.5 µM (active) and 39.9 µM (active) and 25.7 µM (active). The Potency result in test [3] and in test [4] was “inactive” in each case.

With `CN(C)C(=O)Nc1ccc(Cl)c(Cl)c1`, the Potency entry in test [1], in test [3] and in test [4] was “inactive” each time. Moreover, the Potency in test [2] is 794 nM (active) and 1.42 µM (active) and 645 nM (active).

On to `Nc1ccc(O)c([N+](=O)[O-])c1`, for which the values for the Potency in test [1] and in test [2] were 25 µM (active) and 48.5 µM (active), respectively. The Potency entry in test [3] is “inactive”.

Consider `O=C(Nc1ncc([N+](=O)[O-])s1)c1cccs1`, for which the values for the Potency in test [1] and in test [2] were 5.49 µM (active) and 1.82 µM (active), respectively. Further, the Potency entry in test [3] was “inactive”.

In the case of `NC(=O)n1c(O)c(C(=O)c2cccs2)c2cc(Cl)ccc21`, the Potency in test [1] was 12.3 µM (active); in test [2], 15.5 µM (active). Further, in test [3], the Potency entry is “inactive”.

Take `CC12CCC(CC1)C(C)(C)O2`: the Potency entry in test [1], in test [3] and in test [4] was “inactive” in each case. The Potency in test [2] was 31.3 µM (active) and inactive.

Turning to `CC(C)C(=O)Nc1ccc([N+](=O)[O-])c(C(F)(F)F)c1`, the Potency in test [1] was 32.6 µM (active) and 31.7 µM (active) and 15.5 µM (active); in test [2], 1.63 µM (active) and 5.03 µM (active) and 2.57 µM (active). For the same compound, the Potency entry in test [3] is “inactive”.

Consider `CN[C@H]1CC[C@@H](c2ccc(Cl)c(Cl)c2)c2ccccc21`, for which the results for the Potency in test [1] and in test [2] were 30.9 µM (active) and 17.4 µM (active), respectively.

Take `O=c1[nH]cc(F)c(=O)[nH]1`: the Potency entry in test [1], in test [3] and in test [4] was “inactive” in each case. For the same compound, the Potency in test [2] is 32.9 µM (active) and inactive.

As to `O=C1OC2(c3ccccc31)c1cc(Br)c(O)c(Br)c1Oc1c2cc(Br)c(O)c1Br`, the Potency in test [1] is 5.1 µM (active) and 9.19 µM (active) and 7.76 µM (active); in test [2] it was 29.1 µM (active). The Potency entry in test [3] and in test [4] was “inactive” in each case.

Take `COc1ccc(CN(CCN(C)C)c2ccccn2)cc1`: the Potency result in test [1], in test [2] and in test [4] was “inactive” throughout. Also, the Potency in test [3] was 21.7 µM (active) and 20.1 µM (active).

`OC[C@H]1O[C@H](O[C@]2(CCl)O[C@H](CCl)[C@@H](O)[C@@H]2O)[C@H](O)[C@@H](O)[C@H]1Cl`: the Potency entry in test [1], in test [2], in test [3] and in test [4] was “inactive” each time.

As to `F[B-](F)(F)F`, the Potency entry in test [1] and in test [3] was “inactive” in each case. Further, the Potency entry in test [2] is “inactive and 40.5 µM (active)”; in test [4], “inactive and 40.5 µM (active)”.

(Values after PubChem BioAssay (Tox21).)
